In the library only some 13% were active in any assay of this set; here they are far more common.
Cycloheximide cs = counter-screen for Shiga toxin inhibitors: cycloheximide protein synthesis inhibition; cell reporter, cycloheximide protein synthesis inhibition counterscreen; max response, %; 300,000 compounds, 12% hits; AID 2314; in the data active = max response mostly above about 13%, no sharp cut-off; inactive = mostly below about 14%; note: read at 38.3 µM for the half of the compounds with a filed dose; 0% is about no effect
Shiga toxin inh = blocks Shiga toxin action in Vero cells | Vero cells, Shiga toxin protein synthesis inhibition reporter | 290,000 compounds, 9.2% hits | inhibition, % at 38.7 µM | AID 2315; in the data active = inhibition mostly above about 28%, no sharp cut-off; inactive = mostly below about 43%; note: 0% is about no effect
FMDV antiviral = blocks foot and mouth disease virus | FMDV antiviral cell-based qHTS | Potency, µM (titrated, usually from 57.9 µM), for the others: at the highest dose activity change, negative = inhibition, most hits filed as inhibitors | 410,000 compounds, 1.2% hits; calls by dose curve; tested in HEK293T cells; note: read-out not given here; potency is the fitted concentration of half-maximal effect; % is set by controls: 0 for no effect and ±100 for the full control effect; nearly all actives have a fitted effect of over 45% in size
Marburg entry inh = inhibitors of Marburg virus binding or cell entry; Marburg virus pseudotyped entry inhibition, cell reporter; Potency, µM (series often up to 37.8 µM), inactives show at the top dose activity change, negative = inhibition, usual class: inhibitors; 300,000 compounds, 1.8% hits; AID 540276; calls by dose curve; tested in HEK293 cells; note: potency is the fitted concentration of half-maximal effect; % is set by controls: 0 for no effect and ±100 for the full control effect
HCV inhibitor = HCV inhibition; Huh7.5.1 HCVcc-Cre infection, luciferase reporter, 44 h; Potency, µM (titrated, usually from 41.8 µM), for the others: at the highest dose activity change, negative = inhibition, usual class: inhibitors; 340,000 compounds, 3.4% hits; AID 651820; active = well fitted inhibition curve with a large enough effect; inconclusive = small, poorly fitted or top-dose-only effect, or another doubt; inactive = no such curve, though single readings can be large or run the other way; note: potency is the fitted concentration of half-maximal effect; % is set by controls: 0 for no effect and ±100 for the full control effect
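Compounds are dispensed onto cells plated 4 h earlier at 1,000 per well, with HCVcc-Cre virus (about 0.5 moi) added next. Following 44 h of culture, luminescent signal is measured for 15 sec after 15 min with substrate at room temperature.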
Lassa entry inh = inhibitors of Lassa virus binding or cell entry; Lassa virus pseudotype entry inhibition, cell reporter; Potency, µM (top dose mostly 37.9 µM), without a hit: at the top dose activity change, negative = inhibition, hits mostly inhibitors; 300,000 compounds, 1.2% hits; AID 540256; calls by dose curve; tested in HEK293 cells; note: potency is the fitted concentration of half-maximal effect; % is set by controls: 0 for no effect and ±100 for the full control effect; nearly all actives have a fitted effect of over 50% in size
* marks the source's active call; other numbers are inactive results; [ ] = dose if it differs, or a comment.

How did CCc1ccc(NCc2nc3ccccc3c(=O)[nH]2)cc1 do in these assays?
Cycloheximide cs: 25*; Shiga toxin inh: 88*; FMDV antiviral: -17%; Marburg entry inh: inconclusive; HCV inhibitor: inconclusive; Lassa entry inh: -13%

Results for Cc1nc(SCCC(=O)O)c2ccccc2n1 ?
Cycloheximide cs: 0; Shiga toxin inh: -8; Marburg entry inh: -1%; HCV inhibitor: -4%; Lassa entry inh: 17%

Results for Cc1noc(NS(=O)(=O)c2ccc(N/C=C\C(=O)c3ccccc3)cc2)c1C ?
Cycloheximide cs: 46*; Shiga toxin inh: 118*; FMDV antiviral: 0%; Marburg entry inh: 15%[46.1 µM]; HCV inhibitor: 19%; Lassa entry inh: 3%

What do the screens show for `CC(=O)c1cccc(Nc2nc(-c3sc(C)nc3C)cs2)c1`?
Cycloheximide cs: 12*; Shiga toxin inh: 20; FMDV antiviral: inconclusive; Marburg entry inh: inconclusive; HCV inhibitor: 8.9µM*; Lassa entry inh: inconclusive

How did NC(=O)/C(=C/c1ccco1)C(N)=S do in these assays?
Cycloheximide cs: 1; Shiga toxin inh: -14; FMDV antiviral: -14%; Marburg entry inh: -18%; HCV inhibitor: 0%; Lassa entry inh: 24%

What do the screens show for `COc1cc(C(c2c(C)[nH][nH]c2=O)c2c(C)[nH][nH]c2=O)ccc1OCc1ccc([N+](=O)[O-])cc1`?
Cycloheximide cs: 25*; Shiga toxin inh: 52; FMDV antiviral: 0%; Marburg entry inh: inconclusive; HCV inhibitor: 10%; Lassa entry inh: 27%

Results for O=[N+]([O-])c1ccc(-c2ccc(/C=N/O)o2)cc1 ?
Cycloheximide cs: 33*; Shiga toxin inh: 109*; FMDV antiviral: -5%; Marburg entry inh: inconclusive; HCV inhibitor: -4%; Lassa entry inh: inconclusive

What do the screens show for `Cc1ccc(NC(=O)c2ccccn2)c(Br)c1`?
Cycloheximide cs: 52*; Shiga toxin inh: 89*; FMDV antiviral: 26%; Marburg entry inh: inconclusive; HCV inhibitor: -27%; Lassa entry inh: -22%

Results for O=C(NC(=S)Nc1ccc2oc(=O)ccc2c1)c1ccco1 ?
Cycloheximide cs: 19*; Shiga toxin inh: 53*; FMDV antiviral: 0%; Marburg entry inh: -4%[46.1 µM]; HCV inhibitor: -4%; Lassa entry inh: -12%

How did Cc1cccc2nc(C(=O)Nc3cccc(C(=O)NC4CC4)c3)cn12 do in these assays?
FMDV antiviral: 27%; HCV inhibitor: -29%

Results for Cc1ccc(S(=O)(=O)Cc2nc(-c3ccc(C(=O)NCc4ccccc4C)cc3)oc2C)cc1 ?
FMDV antiviral: -12%; Lassa entry inh: -1%[46.1 µM]

How did COC(=O)C1CCN(C(=O)Cn2nnc(-c3cccc(F)c3)n2)CC1 do in these assays?
Cycloheximide cs: 8; Shiga toxin inh: 6; FMDV antiviral: 34%; Marburg entry inh: 12%[46.1 µM]; HCV inhibitor: 8%; Lassa entry inh: 2%

Results for Cc1cccc(NC(=S)NC2CC3CCCC(C2)N3Cc2ccco2)c1 (centres undefined) ?
Cycloheximide cs: -3; Shiga toxin inh: -12; FMDV antiviral: -22%; HCV inhibitor: -14%

Results for O=C(CNC(=O)c1ccco1)N/N=C/c1c[nH]c2ccccc12 ?
Cycloheximide cs: 6; Shiga toxin inh: -4; FMDV antiviral: 4%; HCV inhibitor: 3%

What do the screens show for `O=C(NCCc1c[nH]c2ccccc12)c1ccc(Cl)cc1`?
Cycloheximide cs: 48*; Shiga toxin inh: 127*; FMDV antiviral: 70%; HCV inhibitor: inconclusive

What do the screens show for `CCN(CC(=O)NCc1ccc(F)cc1)C(=O)C1CC1C` (centres undefined)?
Cycloheximide cs: -2; Shiga toxin inh: -19; FMDV antiviral: -3%; Marburg entry inh: -4%[46.1 µM]; HCV inhibitor: 28%; Lassa entry inh: inconclusive

How did COc1ccccc1NS(=O)(=O)c1cccc(C(=O)N2CCCCCC2)c1 do in these assays?
FMDV antiviral: 22%; Marburg entry inh: -1%[46.1 µM]; HCV inhibitor: inconclusive; Lassa entry inh: inconclusive

What do the screens show for `O=C(CSc1ncccn1)NCc1cccc(Cl)c1`?
Cycloheximide cs: 42*; Shiga toxin inh: 95*; FMDV antiviral: 11%; HCV inhibitor: 7%

What do the screens show for `CNc1ccc(Br)cc(C(=O)/C=C/c2ccc(OC)cc2OC)c1=O`?
Cycloheximide cs: 65*; Shiga toxin inh: 80*; FMDV antiviral: inconclusive; Marburg entry inh: -7%; HCV inhibitor: -28%; Lassa entry inh: -1%

How did CC(C)Oc1ccc(CNC(=O)c2ccc3c(c2)N(C)CCS3)cc1 do in these assays?
Cycloheximide cs: 35*; Shiga toxin inh: 54*; FMDV antiviral: 24%; HCV inhibitor: -3%

What do the screens show for `CC1=C(C(=O)N(C)C)CC(CC(=O)NC2CCCC2)C(=O)N1CCCN1CCCC1=O` (centres undefined)?
FMDV antiviral: -18%

What do the screens show for `COc1ccc2c(=O)c3c(=O)n(Cc4ccco4)c(-c4ccc(C)cc4)nc3oc2c1`?
Cycloheximide cs: -1; Shiga toxin inh: 32; FMDV antiviral: inconclusive; Marburg entry inh: 11%; HCV inhibitor: -29%; Lassa entry inh: -6%

What do the screens show for `Cc1ccc(S(=O)(=O)N2CCOCC2)cc1C(=O)N(C)CCOc1ccc(Cl)cc1`?
Cycloheximide cs: -2; Shiga toxin inh: 1; FMDV antiviral: inconclusive; Marburg entry inh: inconclusive; HCV inhibitor: inconclusive; Lassa entry inh: inconclusive

Results for Cc1cc(/C=C(\C#N)C(=O)NCc2cccs2)c(C)n1-c1ccccc1F ?
Cycloheximide cs: 52*; Shiga toxin inh: 80*; FMDV antiviral: 0%; Marburg entry inh: -30%; HCV inhibitor: inconclusive; Lassa entry inh: inconclusive

Results for CSCc1ccc(C(=O)Nc2cccc(C)c2C)cc1 ?
Cycloheximide cs: 49*; Shiga toxin inh: 21; FMDV antiviral: 15%; Marburg entry inh: inconclusive; HCV inhibitor: 4%; Lassa entry inh: 1%

What do the screens show for `CC1CCN(C(=O)COC(=O)C23CC4CC(CC(O)(C4)C2)C3)CC1`?
FMDV antiviral: 45%; HCV inhibitor: 6%

Results for COc1cc(C=O)ccc1OCCOc1ccccc1[N+](=O)[O-] ?
Cycloheximide cs: 28*; Shiga toxin inh: 85*; FMDV antiviral: 8%; Marburg entry inh: inconclusive; HCV inhibitor: 11%; Lassa entry inh: inconclusive

Results for O=C(Cc1cn2ccsc2n1)NCc1ccccc1 ?
Cycloheximide cs: 11; Shiga toxin inh: 7; Marburg entry inh: 0%; HCV inhibitor: 12%; Lassa entry inh: 7%

How did COc1ccc(-c2cc(C)nc(SCC(=O)c3cccc([N+](=O)[O-])c3)n2)cc1 do in these assays?
Cycloheximide cs: -3; Shiga toxin inh: -17; FMDV antiviral: 10%; Marburg entry inh: 2%; HCV inhibitor: 16µM*; Lassa entry inh: 5%

How did Cc1cccc(C(=O)N2CCC(=O)N(C(COCc3cccc(Cl)c3)Cc3ccccc3)CC2)c1 (centres undefined) do in these assays?
Cycloheximide cs: -4; Shiga toxin inh: -12; FMDV antiviral: 47%; Marburg entry inh: -8%; HCV inhibitor: 4%[8.37 µM]; Lassa entry inh: 8.2µM*

Screens: PubChem BioAssay, National Center for Advancing Translational Sciences (NCATS)
